Hits are enriched below; roughly 2.5% of the tested compounds scored in any of these assays.
H9c2 protect: cardioprotection against H2O2-induced cell death, primary screen, uHTS, H9c2 cells, ATPLite luminescence; H9c2 cardiomyocytes, H2O2 injury protection, 2 h; protection from H2O2 cell death, % at 20 µM; 360,000 tested, 0.63% active; AID 588492, 2011;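 active = compounds giving at least 50% protection of heart cells from peroxide-induced death in the single-dose screen, raw or plate-pattern-corrected value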;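 also: 0% = DMSO wells with peroxide and 100% = DMSO wells without peroxide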
SKN-1 block: suppressors of acrylamide-induced Pgst-4::GFP reporter in worms, primary screen, SKN-1 inhibitor project, whole organism, uHTS, GFP/RFP fluorescence ratio, strain VP596 | C. elegans VP596 Pgst-4::GFP/RFP ratio, 24 h | inhibition, % at 21.8 µM | 360,000 tested, 0.49% active | AID 624304, 2012;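 active = interference check ratio from 0.5 to 1.5 plus GFP to RFP signal ratio inhibition reaching or exceeding a fixed threshold, cut at about 30% in these data, passing the limit was not always enough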
hiPSC survival: enhancers of single-cell hiPSC survival, primary screen, ATPlite luminescence; 100% = ROCK inhibitor wells, 0% = DMSO; survival enhancement, % at 20 µM; 360,000 tested, 0.044% active; AID 602274, 2012; in the data active = survival enhancement above about 18%;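 also: cells exposed to compounds for 16 hours before the ATP read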
TAG inh: inhibitors of triacylglycerol accumulation, primary screen, cell-based, uHTS, fluorescence, H9c2; H9c2 cells, Nile Red lipid (TAG) fluorescence; cells loaded with 200 µM oleic acid; inhibition, % at 12.5 µM; 230,000 tested, 0.66% active;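 active = pattern-corrected inhibition of lipid staining of at least 50% with the nuclear-stain viability signal not falling by more than 50%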;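 also: 0% = DMSO wells and 100% = triacsin C control wells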
CRFR2-BP ag: agonists of CRF-BP/CRF-R2 complex, primary screen, cell-based, HEK293, calcium dye fluorescence, uHTS. CRF-binding protein / CRF receptor 2 complex (human). 350,000 tested, 0.46% active. calcium dye fluorescence (FLIPR); percent of saturating CRF peptide response. activation, % at 13.2 µM;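 active = activation of at least 50%, plus an integration ratio under a set limit after plate pattern correction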;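 also: plate controls were neutral control wells without compound for no effect and CRF at EC100 for full effect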
CRFBP-R2 block: antagonists of CRF-BP/CRF-R2 complex, primary screen, cell-based, HEK293, calcium dye fluorescence, uHTS. AID 588475, 2011. 350,000 tested, 0.59% active. CRF-induced calcium fluorescence. inhibition, % at 11.8 µM;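 active = inhibition of the ligand-induced calcium signal above about 50% at the single tested concentration, limit read from the data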
The depositor's hits bear a star; · = no result shown.

SMILES	H9c2 protect	SKN-1 block	hiPSC survival	TAG inh	CRFR2-BP ag	CRFBP-R2 block
CC(=O)Nc1ccc2c(c1Br)Cc1ccccc1-2	-1.2	44.0*	0.8	4.1	-1.3	-6.3
COc1cc(OC)cc(C(=O)NNC(=O)CCc2nc3ccccc3c(=O)[nH]2)c1	56.1*	4.1	-1.8	-9.0	-0.7	-1.7
CCc1ccc(C2C(C#N)=C(N)SC(N)=C2C#N)cc1	-4.2	15.7	-0.1	·	50.2*	-25.6
CCN(CC)CCC(c1ccc2c(c1)OCO2)c1c(OC)cc(OC)c2ccc(=O)oc12 (stereo unspecified)	31.9	-3.8	-2.2	10.4	0.1	9.0
COCCn1cc(C(=O)NCc2cccs2)c2c3ccccc3n(C)c2c1=O	27.4	41.0*	1.4	·	1.6	-5.4
CN(C)CC/C=C1\c2ccc(F)cc2Sc2cc(F)c(Cl)cc21	1.0	-27.2	-0.7	61.4*	4.5	-17.7
CN(C(=O)c1ccc(S(=O)(=O)NC2CCCC2)cc1)C1CCCCC1	-2.1	10.6	9.4	·	50.8*	-75.5
O=C(COC(=O)Cc1n[nH]c(=O)c2ccccc12)Nc1c(Cl)cccc1C(F)(F)F	25.1	-11.0	-0.5	8.5	2.1	11.2
C[C@H]1CN([C@@H](C)CO)C(=O)CCCn2cc(nn2)CO[C@@H]1CN(C)S(=O)(=O)c1ccc(Oc2ccccc2)cc1	-1.2	-2.4	1.1	10.1	0.0	-2.8
c1ccc(-c2cc3c(N4CCOCC4)ncnc3s2)cc1	14.4	38.0*	-0.8	19.7	-1.8	-13.5
C=CCN(c1ccccc1)S(=O)(=O)c1cccc(C(=O)Nc2ccc(N3CCOCC3)cc2)c1	2.7	3.8	-0.1	1.0	0.7	11.2
Nc1ccc2nc(N)sc2c1	5.3	5.9	-2.4	-4.4	0.0	2.6
COc1cc(Cl)cc(/C=C/c2ccc3ccccc3n2)c1OC(C)=O	7.0	8.9	-1.4	·	-1.1	-3.3
O=C(CN(Cc1ccco1)C(=O)CNS(=O)(=O)c1ccc(Cl)cc1)NC1CCCCC1	-3.6	37.5*	-4.3	0.3	1.4	-10.9
CCOC(=O)c1nnn(-c2nc(N3CCCC3)nc(N3CCCC3)n2)c1-c1ccccc1	6.8	4.5	-1.0	-4.4	-2.8	2.5
N#C/C(=C\C=C\c1ccccc1)c1nc(-c2ccc3c(c2)OCO3)cs1	-1.4	47.1*	0.5	·	64.9*	-74.0
COc1ccccc1NC(=S)NC(=O)Cc1ccc(Cl)cc1	-3.5	9.1	-0.1	·	63.4*	-18.8
O=C(Nc1ccc(F)cc1F)c1csc(-c2ccncc2)n1	2.7	0.7	1.8	-3.8	0.3	13.6
COc1ccc(CC(=O)NC(=S)Nc2cccc(CO)c2)cc1	0.3	2.0	0.1	0.4	28.8	-25.0
c1ccc2c(CN3CCCCC3)csc2c1	4.4	4.7	-0.8	-10.9	96.3*	35.1
Cc1cc(C)c2c(N)c(C(=O)c3ccc(Cl)cc3)sc2n1	-12.5	9.8	-1.0	·	0.5	19.2
CSc1nc2cc(Cl)ccc2s1	2.3	20.6	-1.2	-18.0	-1.0	51.7*
COc1ccc2cc(/C=C3\SC(=S)NC3=O)c(N3CCOCC3)nc2c1	-16.5	31.4	-0.3	·	4.3	22.0
CCOC(=O)c1cnc(-n2nc(C)cc2C)nc1NCCc1ccccc1	60.9*	25.8	-0.7	-60.6	-1.1	13.7
CC1=CC(=C(C#N)c2nc3ccccc3s2)C=C(C)N1c1ccc(F)cc1	-6.9	2.3	1.8	17.3	33.5	-42.0
SMILES	H9c2 protect	SKN-1 block	hiPSC survival	TAG inh	CRFR2-BP ag	CRFBP-R2 block
Nc1cc2[nH]c(=O)c3ccccc3c2cc1[N+](=O)[O-]	81.0*	18.2	2.8	-3.2	-2.1	3.3
CCc1ccc(S(=O)(=O)NCC2(N3CCOCC3)CCCCC2)cc1	-2.0	10.5	-0.4	6.9	53.7*	-21.7
COc1ccc(C2/C=C\CN(C(=O)c3ccc(C)cc3)[C@H](Cc3ccccc3)C(=O)N2Cc2ccc(F)cc2)cc1 (stereo partly specified)	85.2*	0.7	-2.8	26.0	6.8	1.4
COC(=O)c1sc(NC(=S)NC(=O)c2ccccc2F)nc1C	-12.0	-2.2	-0.7	-5.8	47.3	-15.4
CCN(CC(=O)Nc1ccccc1C(F)(F)F)C(=O)Cc1cccs1	-5.0	19.8	0.0	1.4	-2.1	3.1
Cc1nc2c(C(=O)NCCc3ccccc3)c[nH]n2c(=O)c1Cl	0.7	5.7	2.0	·	-3.3	50.8*
CC1CCCN(C(=O)c2ccc3c(c2NCCO)C(=O)c2ccccc2C3=O)C1 (stereo unspecified)	3.2	22.8	1.3	89.7*	-3.8	26.3
Cc1ccc(O)c(CNCCNCc2cc(C)ccc2O)c1	64.8*	-12.9	-1.1	21.1	1.2	-4.4
COc1cc(Cl)c(C)cc1NC(=O)c1ccccc1NC(=O)CN1CCN(c2ccccn2)CC1	23.3	-1.5	3.3	26.2	-1.6	-22.2
CSCCC(NC(=O)COc1ccccc1)C(=O)N1CCCCCC1 (stereo unspecified)	7.4	-11.2	-0.6	4.8	0.7	2.1
OC(CN1C2=NCCCN2c2ccccc21)c1ccc2c(c1)OCO2 (stereo unspecified)	27.0	-2.2	-4.6	·	0.0	0.3
CC(=O)c1ccc(-c2cnc3c(NC=O)cc(-c4ccc(N5CCN(C)CC5)cc4)cn23)cc1	15.1	-6.1	-3.9	17.7	·	·
Cn1c(O)c(N=NC(=O)C2COc3ccccc3O2)c2ccccc21 (stereo unspecified)	13.4	0.2	-0.3	6.1	-1.9	-1.2
O=c1nc2n(CCO)c3ccccc3cc-2c(=O)[nH]1	3.7	-3.9	-2.5	-5.8	3.3	-20.5
O=C1CN(S(=O)(=O)c2cc(C(F)(F)F)ccc2Cl)CCN1	-2.2	1.1	0.2	4.9	-0.7	-1.5
O=[N+]([O-])c1cc(Cl)cc(/C=N/Nc2nc3ccccc3s2)c1O	0.1	14.1	-0.8	23.1	-6.5	81.5*
Cc1[nH]n(C2=NCCS2)c(=O)c1N=Nc1cccc(C(F)(F)F)c1	61.7*	2.7	-0.2	17.2	42.4	-18.2
Cc1cc(Br)ccc1NC(=O)CNC(=O)Cn1ncc(Cl)c(Cl)c1=O	-20.2	-8.7	-1.8	55.9*	-1.5	86.8*
Cc1cc(C(=O)N2CCN(c3ccc([N+](=O)[O-])cc3)CC2)c(C)o1	5.1	6.3	-0.3	-33.4	0.1	10.9

Screening results: PubChem, Sanford-Burnham Center for Chemical Genomics
